We go through 14 compounds from PubChem BioAssay (NCATS).

A number with no mark means an inactive call. Inconclusive results are not listed. The source made the active and inactive calls. Unless noted, calls follow the shape of the dose curve; as a rule, active = well fitted curve in the direction sought with a large enough effect; inconclusive = small, poorly fitted or top-dose-only effect, or another doubt; inactive = no such curve, though single readings can be large; an effect the other way counts as inactive or inconclusive.

For experiment [1], the target named is 3',5'-cyclic-AMP phosphodiesterase 4B (Homo sapiens) (UniProt Q07343). The experiment can be described thus: qHTS Assay for Inhibitors of PDE-IV (AID 607; active = well fitted activation curve with a large enough effect in the main read-out, with a control signal flat, not every such curve was filed as active; also: % of control where 0% means no effect). In a few lines: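 Cell-based read-out of cAMP via a modified cyclic nucleotide-gated channel and membrane potential dye (535/590 nm) in HEK293 cells expressing PDE4 endogenously. Compounds tested up to 22.9 uM final; 100 uM RO 20-1724 reference.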

For experiment [2], the target named is Guanine nucleotide-binding protein G(i) subunit alpha-1 (Homo sapiens) (UniProt P63096). In words: qHTS Assay for Inhibitors of RGS12 GoLoco Motif Activity (Green Fluorophore) (AID 879).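 Also: 0% = labeled peptide with Gαi1 and full inhibition = labeled peptide alone without protein; negative values mean loss of peptide binding seen as reduced polarization.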 Summed up: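 A drop in FITC polarization marked displacement of the FITC-tagged RGS12 GoLoco peptide (10 nM) from Gαi1 (50 nM). Compounds were incubated 10 min at room temperature in Tris pH 7.5 buffer containing 150 mM NaCl, 0.1 mM GDP and 0.05% NP40; unlabeled peptide titration served as control.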

Experiment [3] concerns the target Cytochrome P450 2D6 (Homo sapiens) (UniProt P10635). In words: qHTS Assay for Inhibitors and Substrates of Cytochrome P450 2D6 (AID 891). Also: nearly all actives have a fitted effect of over 60% in size. Also: potency is read from the fitted curve at half-maximal effect. In a few lines: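 Luminescent read-out of luciferin formed by 5 nM human CYP2D6 demethylating 30 uM Luciferin-ME EGE (Km level) over 60 min at room temperature after NADPH regeneration addition. Data normalized to full inhibition by 1.43 uM quinidine.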
(qHTS replaces the single test concentration by a dilution series.)

Experiment [4] has as its target Cytochrome P450 2C19 (Homo sapiens) (UniProt P33261). The experiment can be described thus: qHTS Assay for Inhibitors and Substrates of Cytochrome P450 2C19 (AID 899). Also: nearly all actives have a fitted effect of over 60% in size. Also: potency is read from the fitted curve at half-maximal effect. In a few lines: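 Signal comes from luciferase acting on luciferin released by CYP2C19-mediated hydroxylation of Luciferin-H EGE, 10uM (KM). Assay mix: 5nM enzyme, 50mM KPO4; 60 min at 37C with NADPH regeneration. Data normalized against 57uM ketoconazole.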

A short description of experiment [5]: Confirmation and Secondary Assay for Modulators of Hemoglobin Beta Chain Splicing at IVS2 654 locus (AID 910).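 Also: HeLa cells stably carrying EGFP split by mutant beta-globin IVS2-654 intron; % of control where 0% means no effect.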 In a few lines: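 HeLa cells stably expressing EGFP interrupted by β-globin IVS2-654 intron, seeded overnight in Opti-MEM/2% FCS, then treated 2 days at 37 °C. Restored splicing read as total peak GFP intensity per well by laser scanning cytometry (488 nm excitation, 500–520 nm emission); 500 nM antisense PNA as control.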

Experiment [6] concerns the target Cytochrome P450 3A4 (Homo sapiens) (UniProt P08684). The experiment can be described thus: qHTS Assay for Inhibitors and Substrates of Cytochrome P450 3A4 (AID 884). Also: nearly all actives have a fitted effect of over 50% in size. Also: potency is read from the fitted curve at half-maximal effect. In a few lines: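 Luminescent readout of luciferin produced by CYP3A4 (20 nM) dealkylation of Luciferin-PPXE, 25 uM (its KM). NADPH-driven reaction ran 60 min at RT after 10 min compound preincubation; data scaled to 57 uM ketoconazole as 100% inhibition.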

The nature of experiment [7]: qHTS Assay for Identification of Small Molecule Agonists for Hypoxia Response Element Signaling Pathway (AID 914; active = well fitted activation curve with a large enough effect in the signal ratio, with a control signal flat, not every such curve was filed as active; the % refers to the signal ratio; also: % of control where 0% means no effect). As to conditions: ME-180 (cervical carcinoma) HRE-bla reporter, beta-lactamase ratio, CoCl2, 17 h; stronger effect = higher value. In a few lines: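 Reporter activity (beta-lactamase, CCF4 460nm/530nm ratio) in HRE-bla ME-180 cells is recorded after 17 h compound exposure with EC50 CoCl2 at 37 degrees Celsius. AC50 values come from titration data.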

The target of experiment [8] is Cytochrome P450 2C9 (Homo sapiens) (UniProt P11712). The experiment can be described thus: qHTS Assay for Inhibitors and Substrates of Cytochrome P450 2C9 (AID 883). Also: % is scaled to controls: 0 for no effect and ±100 for the full control effect; nearly all actives have a fitted effect of over 60% in size. In a few lines:
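Signal: luciferase luminescence reporting luciferin produced by CYP2C9. Conditions: 10nM enzyme, Luciferin-H 100uM at KM, 25mM KPO4, 37C, 60 min NADPH-driven reaction. Reference: 57uM sulphaphenazole as 100% inhibition.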

The nature of experiment [9]: Cellular Toxicity (caspase-3) HUV-EC-C (AID 656).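 Also: 0% = DMSO basal and 100% = 100 µM tamoxifen.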 In a few lines: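 qHTS; HUV-EC-C, 1000 cells/well; 5 hr settle, 16 hr cmpd, 37°C; Caspase-Glo 3/7, 20 min RT; luminescence. Norm: DMSO = 0%, tamoxifen 100 uM = 100%. Hill-fit AC50.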
The nature of experiment [10]: Cellular Toxicity (caspase-3) SHSY5Y (AID 657). Also: potency is read from the fitted curve at half-maximal effect. In a few lines:
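qHTS, SH-SY5Y, 1500 cells/well, 5 h pre-incubation 37 °C; compound 16 h 37 °C; Caspase-Glo 3/7 1 h RT; luminescence. Norm.: DMSO = 0, 10 uM staurosporine = 100%. Hill fit → AC50.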

The nature of experiment [11]: Cellular Toxicity (caspase-3) BJ (AID 658).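 Also: 0% = DMSO basal and 100% = 10 µM staurosporine.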 Summed up:
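qHTS, BJ fibroblasts, 1000 cells/well; 5 hr preincubation, 16 hr compound, 37 °C; Caspase-Glo 3/7 reagent, 1 hr RT; luminescence. DMSO = 0%, 10 uM staurosporine = 100%. Hill-equation AC50.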

The nature of experiment [12]: Cellular Toxicity (caspase-3) MRC-5 (AID 659).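 Also: 0% = DMSO basal and 100% = 10 µM staurosporine.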 The note with it: Potency: caspase-3 activation. In a few lines:
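MRC-5 fibroblasts, 1500/well; 16 h cpd, 37 °C; Caspase-Glo 3/7, 1 h RT; lumi read. Norm: DMSO = 0%, 10 uM staurosporine = 100%. Hill-fit AC50 from qHTS conc-response.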

Experiment [13] can be described thus: Cellular Toxicity (caspase-3) Mesangial (AID 660).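 Also: combined caspase 3 and 7 activity read by Caspase-Glo luminescence; cells exposed to compound for 16 h before the caspase read.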 In a few lines:
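AC50 values come from Hill-equation fits of caspase 3/7 activation, measured as Caspase-Glo luminescence in human glomerular mesangial cells exposed to compound for 16 h at 37 °C; 100% set by 100 uM tamoxifen.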

Experiment [14] can be described thus: Cellular Toxicity (caspase-3) SK-N-SH (AID 661). Also: potency is read from the fitted curve at half-maximal effect. In a few lines:
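Apoptosis readout in SK-N-SH neuroblastoma: Caspase-Glo 3/7 luminescence following 16 hr treatment in complete culture medium. Normalization used DMSO and 10 uM staurosporine controls.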

Experiment [15] in a line: Cellular Toxicity (caspase-3) H-4-II-E (AID 663). Also: potency is read from the fitted curve at half-maximal effect. As to conditions: Potency: caspase-3 activation. In a few lines: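 H-4-II-E rat hepatoma, 1500 cells/well, 5 hr settle at 37 °C; compound 16 hr, 37 °C, complete medium; Caspase-Glo 3/7, 20 min RT; luminescence. DMSO = 0%, 100 uM tamoxifen = 100%; Hill-equation AC50.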
A short description of experiment [16]: Cellular Toxicity (caspase-3) Hek293 (AID 664).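 Also: cells exposed to compound for 16 h at 37 °C before readout.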 In a few lines: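 Apoptosis readout: Caspase-Glo 3/7 signal in human HEK293 cells following 16-hour compound incubation. Responses scaled between DMSO baseline and 100 uM tamoxifen.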
The nature of experiment [17]: Cellular Toxicity (caspase-3) N2a (AID 665).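 Also: potency is read from the fitted curve at half-maximal effect; compound exposure lasted 16 h at 37 °C before readout.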 The note with it: Potency: caspase-3 activation. In a few lines:
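Concentration-response qHTS: compound-induced caspase-3/7 luminescence in N2a cells (16 h, 37 °C), relative to DMSO and 10 uM staurosporine controls; AC50 obtained using the standard Hill equation.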

Experiment [18] is described as follows: Cellular Toxicity (caspase-3) NIH 3T3 (AID 666).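 Also: potency is read from the fitted curve at half-maximal effect; caspase signal read after 16 h compound exposure.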 In a few lines: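 Activity: caspase-3/7 induction, NIH 3T3 cells, 16 hr treatment at 37°C, luminescent Caspase-Glo detection; AC50 via Hill equation.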

Chain of Guanine nucleotide-binding protein G(i) subunit alpha-1 (Homo sapiens) (P63096 whole entry, looked up): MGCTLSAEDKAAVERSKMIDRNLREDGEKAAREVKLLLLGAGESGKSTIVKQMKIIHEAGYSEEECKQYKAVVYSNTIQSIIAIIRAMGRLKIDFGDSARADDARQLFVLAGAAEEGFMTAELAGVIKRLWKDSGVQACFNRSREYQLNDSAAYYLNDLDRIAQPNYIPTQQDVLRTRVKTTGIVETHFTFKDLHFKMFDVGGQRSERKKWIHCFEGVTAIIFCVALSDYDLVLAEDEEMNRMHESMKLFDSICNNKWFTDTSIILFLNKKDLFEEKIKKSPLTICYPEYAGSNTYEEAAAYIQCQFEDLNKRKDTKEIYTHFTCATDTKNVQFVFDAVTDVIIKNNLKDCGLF
Chain of 3',5'-cyclic-AMP phosphodiesterase 4B (Homo sapiens) (Q07343 whole entry, looked up): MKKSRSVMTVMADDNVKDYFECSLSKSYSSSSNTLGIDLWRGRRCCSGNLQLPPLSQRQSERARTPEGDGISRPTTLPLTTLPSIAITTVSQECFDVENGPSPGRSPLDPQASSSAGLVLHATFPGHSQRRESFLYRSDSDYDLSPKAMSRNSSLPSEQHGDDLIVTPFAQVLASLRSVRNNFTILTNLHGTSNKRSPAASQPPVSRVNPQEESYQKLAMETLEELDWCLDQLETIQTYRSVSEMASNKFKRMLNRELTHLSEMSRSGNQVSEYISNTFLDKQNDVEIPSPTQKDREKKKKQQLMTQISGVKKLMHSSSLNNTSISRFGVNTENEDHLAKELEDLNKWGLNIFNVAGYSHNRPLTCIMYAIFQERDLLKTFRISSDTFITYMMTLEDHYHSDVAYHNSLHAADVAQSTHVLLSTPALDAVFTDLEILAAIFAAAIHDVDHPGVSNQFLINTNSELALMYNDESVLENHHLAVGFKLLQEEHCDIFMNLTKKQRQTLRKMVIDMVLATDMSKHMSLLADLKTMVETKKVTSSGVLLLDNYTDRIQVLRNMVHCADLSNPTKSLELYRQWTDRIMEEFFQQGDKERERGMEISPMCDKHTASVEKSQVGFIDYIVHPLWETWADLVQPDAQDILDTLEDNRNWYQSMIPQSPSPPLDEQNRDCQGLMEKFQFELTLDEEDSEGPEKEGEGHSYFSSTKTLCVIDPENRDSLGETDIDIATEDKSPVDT
Chain of Cytochrome P450 2D6 (Homo sapiens) (P10635 whole entry, looked up): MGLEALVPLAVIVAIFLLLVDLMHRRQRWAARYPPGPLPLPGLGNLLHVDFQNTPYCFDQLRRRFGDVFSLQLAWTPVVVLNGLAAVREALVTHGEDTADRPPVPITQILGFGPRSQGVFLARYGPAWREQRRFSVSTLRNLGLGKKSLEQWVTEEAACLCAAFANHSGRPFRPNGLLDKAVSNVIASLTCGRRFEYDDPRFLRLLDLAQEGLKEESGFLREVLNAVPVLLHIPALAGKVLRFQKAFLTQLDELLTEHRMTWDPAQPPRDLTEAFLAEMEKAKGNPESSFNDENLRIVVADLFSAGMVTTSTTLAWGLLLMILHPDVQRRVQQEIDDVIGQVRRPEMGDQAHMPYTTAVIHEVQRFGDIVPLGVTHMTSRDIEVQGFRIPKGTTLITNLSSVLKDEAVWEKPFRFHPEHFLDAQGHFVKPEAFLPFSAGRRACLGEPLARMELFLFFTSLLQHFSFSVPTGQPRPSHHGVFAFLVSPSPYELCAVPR
Chain of Cytochrome P450 2C9 (Homo sapiens) (P11712 whole entry, looked up): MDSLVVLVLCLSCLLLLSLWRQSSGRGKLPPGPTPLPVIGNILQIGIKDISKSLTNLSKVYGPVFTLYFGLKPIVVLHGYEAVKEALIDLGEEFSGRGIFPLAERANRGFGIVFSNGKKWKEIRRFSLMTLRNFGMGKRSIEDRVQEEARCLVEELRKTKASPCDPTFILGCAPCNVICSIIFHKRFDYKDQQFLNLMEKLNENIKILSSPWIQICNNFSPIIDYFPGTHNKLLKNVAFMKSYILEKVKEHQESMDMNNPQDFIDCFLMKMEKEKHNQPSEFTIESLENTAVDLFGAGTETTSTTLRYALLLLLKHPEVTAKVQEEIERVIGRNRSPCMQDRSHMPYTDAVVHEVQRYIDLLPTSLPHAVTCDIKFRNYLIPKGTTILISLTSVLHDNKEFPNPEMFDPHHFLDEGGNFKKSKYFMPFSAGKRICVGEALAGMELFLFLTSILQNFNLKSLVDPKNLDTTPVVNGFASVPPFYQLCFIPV
Chain of Cytochrome P450 3A4 (Homo sapiens) (P08684 whole entry, looked up): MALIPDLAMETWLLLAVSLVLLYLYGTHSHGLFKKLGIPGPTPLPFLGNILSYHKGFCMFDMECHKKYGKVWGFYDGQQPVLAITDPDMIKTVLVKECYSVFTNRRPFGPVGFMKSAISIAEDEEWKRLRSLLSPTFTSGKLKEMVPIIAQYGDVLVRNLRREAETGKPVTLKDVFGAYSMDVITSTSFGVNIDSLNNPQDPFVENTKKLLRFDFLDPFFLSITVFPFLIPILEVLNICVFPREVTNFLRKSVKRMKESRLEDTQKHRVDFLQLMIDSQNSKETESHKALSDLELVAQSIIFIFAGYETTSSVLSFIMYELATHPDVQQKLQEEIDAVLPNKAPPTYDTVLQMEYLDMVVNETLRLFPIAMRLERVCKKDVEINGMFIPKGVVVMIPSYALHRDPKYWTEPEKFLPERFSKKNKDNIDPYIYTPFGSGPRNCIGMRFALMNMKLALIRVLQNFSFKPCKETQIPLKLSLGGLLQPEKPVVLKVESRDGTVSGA
Chain of Cytochrome P450 2C19 (Homo sapiens) (P33261 whole entry, looked up): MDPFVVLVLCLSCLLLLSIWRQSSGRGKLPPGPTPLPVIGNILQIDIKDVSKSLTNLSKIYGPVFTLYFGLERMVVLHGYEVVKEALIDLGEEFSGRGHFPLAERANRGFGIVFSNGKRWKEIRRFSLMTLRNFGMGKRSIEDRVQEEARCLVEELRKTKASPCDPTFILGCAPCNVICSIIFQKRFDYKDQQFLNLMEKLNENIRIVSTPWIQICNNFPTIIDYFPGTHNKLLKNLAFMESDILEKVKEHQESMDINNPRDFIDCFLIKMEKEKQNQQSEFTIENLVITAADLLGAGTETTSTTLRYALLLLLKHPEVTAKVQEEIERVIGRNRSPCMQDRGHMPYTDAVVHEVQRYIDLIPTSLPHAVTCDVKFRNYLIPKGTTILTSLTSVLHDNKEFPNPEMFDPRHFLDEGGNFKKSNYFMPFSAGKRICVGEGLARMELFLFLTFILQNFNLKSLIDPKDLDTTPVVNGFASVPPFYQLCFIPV

With `Nc1cc(Cl)c(NC2=NCCN2)c(Cl)c1`, the compound was called inactive in experiment [1] and in experiment [2].

For the compound `O=C(COc1ccc(Cl)cc1)N1CCN(Cc2ccc3c(c2)OCO3)CC1`, the call in experiment [1] and in experiment [5] was inactive. The figures for the Potency in experiment [3] and in experiment [4] were 0.199 µM (active) and 5.01 µM (active), respectively.

Consider `CCOC(=O)n1ccn(C)c1=S`, for which the outcome in [1] and in [5] was inactive. Moreover, in experiment [6], the Potency result is “inactive”.

Turning to `CC(C)(C(=O)c1cccnc1)c1cccnc1`, the compound was called inactive in experiment [1]. In addition, the Potency in [6] was 1.26 µM (active). The activation in experiment [7] is -12.9%.

In the case of `Nc1nc2ncc(CNc3ccc(C(=O)N[C@@H](CCC(=O)O)C(=O)O)cc3)nc2c(=O)[nH]1`, in experiment [1], the call was inactive. Further, the Potency entry in experiment [6] was “inactive”.

Turning to `COc1cc(NS(C)(=O)=O)ccc1Nc1c2ccccc2nc2ccccc12`, the outcome in experiment [1] and in experiment [2] was inactive. Further, the Potency entry in experiment [8] is “inactive”.

In the case of `CCn1cc(C(=O)O)c(=O)c2cnc(N3CCCC3)nc21`, the outcome in experiment [1] and in experiment [5] was inactive. The Potency result in [6] is “inactive”.

On to `COc1cccc2c1C(=O)c1c(O)c3c(c(O)c1C2=O)C[C@@](O)(C(=O)CO)C[C@@H]3O[C@H]1C[C@H](N)[C@H](O)[C@H](C)O1`, for which the outcome in experiment [9], in experiment [11], in [13] and in experiment [16] was inactive. In addition, the Potency in experiment [10] was 0.0158 µM (active); in [14] it was 0.251 µM (active); in experiment [15], 31.6 µM (active); in experiment [17] it was 3.16 µM (active); in experiment [18], 0.398 µM (active). Also, the Potency entry in [12] is “inactive”.

For the compound `CCCC1O[C@@H]2C[C@H]3[C@@H]4CCC5=CC(=O)C=C[C@]5(C)[C@H]4[C@@H](O)C[C@]3(C)[C@]2(C(=O)CO)O1` (stereo partly specified), the call in [2] was inactive.

Consider `COc1c(C)c2c(c(O)c1C/C=C(\C)CCC(=O)O)C(=O)OC2`, for which the call in experiment [1] and in experiment [5] was inactive. Further, the Potency entry in experiment [8], in experiment [3] and in [4] was “inactive” throughout.

Turning to `C1CCc2nnnn2CC1`, the result in experiment [1], in [2] and in experiment [5] was inactive. The Potency result in experiment [6] was “inactive”.

As to `C[N+]1(CCCCC[N+]2(C)CCCC2)CCCC1`, the compound was called inactive in experiment [1], in experiment [2] and in experiment [5].

On to `Cc1cc(=O)n(-c2ccccc2)n1C`, for which the call in [1] and in experiment [5] was inactive.

For `CCCn1c(=O)[nH]c(=O)c2[nH]cnc21`, the outcome in experiment [1] and in experiment [2] was inactive. In addition, the Potency result in experiment [8], in experiment [6], in [3] and in [4] was “inactive” each time.
